Results filed as inconclusive are left out. Where a call stands in place of a potency, no number is given. Active and inactive are the calls of the source. The call rests on the fitted dose curve; in most records, active means well fitted curve in the direction sought with a large enough effect in the repeat runs; inconclusive means weak or mixed curves; inactive means no such curve, though single readings can be large; an effect the other way counts as inactive or inconclusive.
Test: qHTS RealTime-Glo MT Cell Viability Assay in HEK293 cells - 0 hour (AID 1224880); further: nearly all actives have a fitted effect of over 45% in size
Conditions: RealTime-Glo luminescence; series mostly up to 76.8 µM
Procedure, shortened: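 Cells were seeded together with NanoLuc luciferase and a prosubstrate that viable cells reduce to a luciferase substrate. After a 5 h incubation at 37 C/5% CO2, compounds were added and luminescence was measured repeatedly during 40 h of treatment.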
Potency means the concentration at half of the fitted maximal effect.

Row | Structure (SMILES) | Potency
1 | CC1=Nc2ccc3ccccc3c2C1(C)C | inactive
2 | O=C1C(=O)c2ccccc2C(O)=C1C1CCC(c2ccc(Cl)cc2)CC1 (configuration not stated) | 7.56 µM (active)
3 | CCC(C)(C)OC | inactive
4 | O=C1c2ccccc2C(=O)C1(O)O | inactive
5 | c1ccc(C[n+]2cccc3ccccc32)cc1 | inactive
6 | CC(CCC(=O)O)C(=O)O (configuration not stated) | inactive
7 | Nc1nnc(-c2ccc([N+](=O)[O-])o2)o1 | inactive
8 | O=C=Nc1cccc(C(F)(F)F)c1 | inactive
9 | OCCOCC#CCOCCO | inactive
10 | COC(=O)c1nc(Cl)c(Cl)nc1N | inactive
11 | COc1ccc(OC(=O)N(CC(=O)O)Cc2ccc(OCCc3nc(-c4ccccc4)oc3C)cc2)cc1 | inactive
12 | c1ccc2c(c1)CCc1ccccc1N2 | inactive
13 | O=C(OCC(O)CO)c1ccccc1Nc1ccnc2cc(Cl)ccc12 (configuration not stated) | inactive
14 | CC(CN(C)C)C(C)(O)Cc1ccc(Cl)cc1 (configuration not stated) | inactive
15 | COc1cc(C(=O)NC2CCN(C)CC2)ccc1Nc1ncc2c(n1)N(C1CCCC1)CC(F)(F)C(=O)N2C | inactive
16 | CCOC(C)=O | inactive
17 | CS(=O)(=O)c1ccc(-c2cn3ccccc3n2)cc1 | inactive
18 | CCOC(=O)OC(C)OC(=O)[C@@H]1N2C(=O)[C@@H](NC(=O)[C@H](N)c3ccccc3)[C@H]2SC1(C)C (some centres not stated) | inactive
19 | CN1C(=O)N(c2ccccc2Br)Cc2cnc(Nc3ccc4c(c3)OCC(CO)O4)nc21 (configuration not stated) | inactive
20 | Cc1ccc(OC(=O)c2ccccc2O)cc1 | inactive

Test: A CellTox Green Cytotoxicity Assay to monitor cytotoxicity in HEK293 cells - 32 hour (AID 1224881); further: nearly all actives have a fitted effect of over 40% in size
Conditions: CellTox Green fluorescence; series mostly up to 76.8 µM
Procedure, shortened: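 Nonlytic real-time cytotoxicity: HEK293 + CellTox Green reagent plated, 5 h preincubation, pintool compound addition (23 nL in DMSO), 37 C for 40 h, fluorescence measured at successive time points.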

Row | Structure (SMILES) | Potency
21 | O=C1c2ccccc2C(=O)C1c1nc2ccccc2c(Br)c1O | inactive
22 | OC[C@H]1O[C@@H](n2cnc3c(=S)nc[nH]c32)[C@H](O)[C@@H]1O | inactive
23 | CC(C)=CCC/C(C)=C/CC/C(C)=C/C(=O)OCC(=O)[C@@]1(O)CC[C@H]2[C@@H]3CCC4=CC(=O)C=C[C@]4(C)[C@H]3[C@@H](O)C[C@@]21C | inactive
24 | Nc1nc2ccc([N+](=O)[O-])cc2s1 | inactive
25 | Nc1cccc2c1CN(C1CCC(=O)NC1=O)C2=O (configuration not stated) | inactive
26 | COc1cc(Nc2c(C#N)cnc3cc(OCCCN4CCN(C)CC4)c(OC)cc23)c(Cl)cc1Cl | 21.3 µM (active)
27 | CN1CCCN=C1COC(=O)C(O)(c1ccccc1)C1CCCCC1 (configuration not stated) | inactive
28 | Cc1ccccc1S | inactive
29 | CCCCCCCCCCC(=O)O | inactive
30 | CN1C(=O)c2ccccc2C1=O | inactive
31 | CN1CCCC(n2nc(Cc3ccc(Cl)cc3)c3ccccc3c2=O)CC1 (configuration not stated) | 30.1 µM (active)
32 | CN1C(C(=O)Nc2ccccn2)=C(O)c2sccc2S1(=O)=O | inactive
33 | CCCC(=O)C(=O)O | inactive
34 | CC(=O)Oc1ccc([N+](=O)[O-])cc1CCl | inactive
35 | O=c1cc(-c2ccccc2)oc2cc(O)cc(O)c12 | inactive
36 | CCCCOc1ccc(OCCCN2CCOCC2)cc1 | inactive
37 | CCCCN1CCCC1C(=O)Nc1c(C)cc(C)cc1C (configuration not stated) | 16.9 µM (active)
38 | CCOC(=O)c1ccc(O)c(O)c1 | inactive

Row | Structure (SMILES) | Potency
39 | CC1=Nc2ccc3ccccc3c2C1(C)C | inactive
40 | O=C1C(=O)c2ccccc2C(O)=C1C1CCC(c2ccc(Cl)cc2)CC1 (configuration not stated) | inactive
41 | CCC(C)(C)OC | inactive
42 | O=C1c2ccccc2C(=O)C1(O)O | inactive
43 | c1ccc(C[n+]2cccc3ccccc32)cc1 | inactive
44 | CC(CCC(=O)O)C(=O)O (configuration not stated) | inactive
45 | Nc1nnc(-c2ccc([N+](=O)[O-])o2)o1 | inactive
46 | OCCOCC#CCOCCO | inactive
47 | COC(=O)c1nc(Cl)c(Cl)nc1N | 19 µM (active)
48 | COc1ccc(OC(=O)N(CC(=O)O)Cc2ccc(OCCc3nc(-c4ccccc4)oc3C)cc2)cc1 | inactive
49 | c1ccc2c(c1)CCc1ccccc1N2 | 49.2 µM (active)
50 | O=C(OCC(O)CO)c1ccccc1Nc1ccnc2cc(Cl)ccc12 (configuration not stated) | inactive
51 | CC(CN(C)C)C(C)(O)Cc1ccc(Cl)cc1 (configuration not stated) | inactive
52 | COc1cc(C(=O)NC2CCN(C)CC2)ccc1Nc1ncc2c(n1)N(C1CCCC1)CC(F)(F)C(=O)N2C | 35.7 µM (active)
53 | CCOC(C)=O | inactive
54 | CS(=O)(=O)c1ccc(-c2cn3ccccc3n2)cc1 | inactive
55 | CCOC(=O)OC(C)OC(=O)[C@@H]1N2C(=O)[C@@H](NC(=O)[C@H](N)c3ccccc3)[C@H]2SC1(C)C (some centres not stated) | inactive
56 | CN1C(=O)N(c2ccccc2Br)Cc2cnc(Nc3ccc4c(c3)OCC(CO)O4)nc21 (configuration not stated) | inactive

Test: A CellTox Green Cytotoxicity Assay to monitor cytotoxicity in HepG2 cells - 0 hour (AID 1224882); further: nearly all actives have a fitted effect of over 35% in size
Conditions: CellTox Green fluorescence; series mostly up to 76.8 µM
Procedure, shortened: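 Read-out is fluorescence of a cyanine dye excluded from live cells that stains DNA of dead HepG2 cells, with signal proportional to cytotoxicity. Plates were read at 0, 8, 16, 24, 32 and 40 h after compound addition.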

Row | Structure (SMILES) | Potency
57 | O=C1c2ccccc2C(=O)C1c1nc2ccccc2c(Br)c1O | inactive
58 | CC(=O)NC1(c2cccc(F)c2)CCN(CC[C@@]2(c3ccc(Cl)c(Cl)c3)CN(c3ccccc3)C(=O)CO2)CC1 | inactive
59 | CN1C(=O)c2ccccc2C1=O | inactive
60 | CC(=O)Nc1ccc(C)cc1C | inactive
61 | O=c1cc(-c2ccccc2)oc2cc(O)cc(O)c12 | inactive
62 | CCCCN1CCCC1C(=O)Nc1c(C)cc(C)cc1C (configuration not stated) | 23.9 µM (active)
63 | CC1=Nc2ccc3ccccc3c2C1(C)C | inactive
64 | O=C1c2ccccc2C(=O)C1(O)O | inactive
65 | O=C=Nc1cccc(C(F)(F)F)c1 | inactive
66 | CS(=O)(=O)c1ccc(-c2cn3ccccc3n2)cc1 | inactive
67 | Cc1ccc(OC(=O)c2ccccc2O)cc1 | inactive

Source: PubChem BioAssay (Tox21)
